Drawing on PubChem BioAssay AID720706 (Broad Institute, 2013), this text covers GFP signal change (wild-type ribosome), OD600 change and RFP signal change for 29 compounds.

Molecules are shown by their SMILES. In all, about 350,000 compounds went through this assay and about 5,500 (1.6%) were called active.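 How the source made its calls: active means significant combined selectivity score with lowered wild-type GFP, culture density cut under 30%, mutant RFP and density less affected; inactive means any of these conditions unmet.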 The full list was thinned out, with actives kept by preference.

This test can be described thus: reduced GFP signal of wild-type E. coli, primary screen, bacterial rRNA inhibitor project, GFP/RFP fluorescence, OD600, single point (AID 720706). The note with it: E. coli WT GFP vs humanized-ribosome RFP mutants, 24 h; GFP signal change (wild-type ribosome): stronger effect = lower value, DMSO median 0, no signal -100; OD600 change: measured here: OD600 growth, DMSO median 0, no signal -100; RFP signal change: measured here: RFP humanized mutant strains, DMSO median 0, no signal -100, concentration not given here.
`O=C(NC(=S)Nc1ncccn1)c1ccccc1Br`: the GFP signal change (wild-type ribosome) was -2.07% (inactive), the OD600 change is 4.96% and the RFP signal change is -3.8%.
In the same order, the values of `CCCNC(=O)C[C@@H]1CC[C@H]2[C@@H](COc3ccc(NC(=O)C4CCCC4)cc3C(=O)N2C)O1` are 2.97% (inactive), 3.62% and 0.145%.
With `COC(=O)c1cc(C)sc1NC(=O)CC1Nc2ccccc2NC1=O` (stereo not drawn), the GFP signal change (wild-type ribosome) was -18.4% (active), the OD600 change is -7.76% and the RFP signal change was 12.5%.
On the same counts, the results for `C[C@@H]1CCCCO[C@H](CN(C)C(=O)Nc2ccccc2)[C@H](C)CN([C@@H](C)CO)C(=O)c2cc(N(C)C)ccc2O1` are -1.6% (inactive), 2.72% and -1.91%.
Regarding `C[C@@H]1CN([C@H](C)CO)C(=O)c2cc(C#CC3CC3)cnc2O[C@H]1CN(C)C(=O)CC1CC1`, the GFP signal change (wild-type ribosome) is 0.803% (inactive), the OD600 change was 4.53% and the RFP signal change is -4.43%.
Turning to `COc1ccc(S(=O)(=O)NC(C)C(=O)NCc2ccncc2)cc1Cl` (stereo not drawn), the GFP signal change (wild-type ribosome) is 2.54% (inactive), the OD600 change came out at 0.925% and the RFP signal change is -2.25%.
On the same counts, the results for `O=C(NCC[C@H]1CC[C@H](NS(=O)(=O)c2ccccc2)[C@H](CO)O1)c1cc(Cl)cc(Cl)c1` are -5.21% (inactive), -26.1% and 22%.
Regarding `COc1cccc(C(=O)NCCSc2ccc(Br)cc2)c1`, the GFP signal change (wild-type ribosome) was -49.8% (inactive), the OD600 change was -75.8% and the RFP signal change was -16.7%.
In the case of `CCCN(C)C[C@H]1OCCCC[C@H](C)Oc2ccc(NS(=O)(=O)c3ccc(C)cc3)cc2C(=O)N([C@@H](C)CO)C[C@H]1C`, the GFP signal change (wild-type ribosome) was -0.746% (inactive), the OD600 change is -1.7% and the RFP signal change turned out to be -0.147%.
In the same order, the values of `CO[C@H]1CN(C)C(=O)c2cc(NC(=O)c3cnccn3)ccc2OC[C@H](C)N(C(=O)C2CC2)C[C@H]1C` are 1% (inactive), -0.758% and -0.83%.
As to `CC(C)C[C@H](NC(=O)N1CCn2c1nc1ccccc12)C(=O)NC1CC1`, the GFP signal change (wild-type ribosome) was 0.495% (inactive), the OD600 change was 2.23% and the RFP signal change was determined as -1.23%.
On the same counts, the results for `COCc1cn(CC[C@H]2CC[C@H](NC(=O)c3ccncc3)[C@H](CO)O2)nn1` are 1.82% (inactive), 6.54% and -3.21%.
In the same order, the values of `COCC#Cc1ccc([C@@H]2[C@@H](CO)N3C(=O)CN(C(=O)Nc4cc(F)ccc4F)C[C@@H]23)cc1` are -10.5% (inactive), -5.07% and 3.1%.
In the same order, the values of `O=C(c1cnccn1)N1CC(=O)N2[C@H](C1)[C@@H](c1ccc(C3=CCCCC3)cc1)[C@@H]2CO` are 3.19% (inactive), -21.9% and 1.94%.
As to `COc1cccc(NC(=O)Nc2ccc3c(c2)OC[C@@H](C)NC[C@@H](C)[C@H](OC)CN(C)C3=O)c1`, the GFP signal change (wild-type ribosome) was 0.255% (inactive), the OD600 change worked out at 0.1% and the RFP signal change was 2.58%.
In the same order, the values of `COc1ccc(OC)c(/C(C)=N\NC(=O)c2cc3cc(Cl)ccc3n2C)c1` are -24% (active), -9.4% and -0.802%.
On the same counts, the results for `COc1ccc(NC(=O)N(C)C[C@@H]2OCCCC[C@@H](C)Oc3ccc(NS(=O)(=O)c4cn(C)cn4)cc3C(=O)N([C@@H](C)CO)C[C@H]2C)cc1` are -1.24% (inactive), -4.49% and 0.792%.
On the same counts, the results for `O=C(CC1CC1)N1[C@@H](CO)[C@@H](c2ccccc2)C12CN(S(=O)(=O)c1ccccc1)C2` are -0.794% (inactive), 0.08% and 4.17%.
`O=C(C[C@@H]1CC[C@H]2[C@@H](COC[C@H](O)CN2C(=O)Nc2ccccc2)O1)NCCc1ccncc1`: the GFP signal change (wild-type ribosome) is 6.3% (inactive), the OD600 change is 12.9% and the RFP signal change is -0.44%.
On the same counts, the results for `CCOC(=O)c1ccn(S(=O)(=O)c2ccc(C)cc2)c1-c1ccccc1` are -4.05% (inactive), -26.5% and -5.7%.
Consider `Cc1ccc(CNC(=O)Cc2cn(C)c3ccccc23)cc1`, for which the GFP signal change (wild-type ribosome) is -9.46% (inactive), the OD600 change came out at -8.64% and the RFP signal change worked out at 3.4%.
For the compound `COc1cccc(-c2ccc3c(c2)[C@@H]2[C@@H](CCN2C(=O)CN2CCOCC2)[C@H](CO)N3)c1`, the GFP signal change (wild-type ribosome) was -1.73% (inactive), the OD600 change was determined as 12.1% and the RFP signal change is -1.6%.
As for `COc1ccc(Cn2c(=O)oc3ccccc32)cc1`, the GFP signal change (wild-type ribosome) is -5.68% (inactive), the OD600 change was 1.5% and the RFP signal change is 2.85%.
In the same order, the values of `CCN(c1cccc(C)c1)S(=O)(=O)c1ccc(-c2coc(C)n2)cc1` are -9.48% (inactive), -35% and -6.13%.
With `C=CCNc1nc(Nc2ccc(Cl)cc2)nc(OC)n1`, the GFP signal change (wild-type ribosome) was -33.3% (inactive), the OD600 change is -34% and the RFP signal change was determined as -2.27%.
In the same order, the values of `CC(NC(=O)Nc1cccc([N+](=O)[O-])c1)c1ccc2c(c1)OCO2` (stereo not drawn) are -34.5% (active), -26.4% and -5.09%.
For `CN(Cc1ccccc1F)C[C@H]1[C@@H](c2ccccc2)[C@@H](CO)N1S(C)(=O)=O`, the GFP signal change (wild-type ribosome) is -3.23% (inactive), the OD600 change was -1.8% and the RFP signal change is -1.06%.
As for `Cc1cccc(OCC(=O)NC(=S)Nc2ccccc2N2CCOCC2)c1`, the GFP signal change (wild-type ribosome) was -22.8% (active), the OD600 change is -9.72% and the RFP signal change was 1.75%.
For the compound `CCCn1c(=S)[nH]c2ccc(C(F)(F)F)cc21`, the GFP signal change (wild-type ribosome) is -39% (active), the OD600 change was -18.3% and the RFP signal change is -4.67%.
